Data on four molecules can be found in ChEMBL document CHEMBL1961873, “Compounds: GSK PKIS; Assays: Nanosyn kinase panel” (2012).

Experiment [1] concerns the target T1, Serine/threonine-protein kinase D2 (Homo sapiens) (UniProt Q9BZL6).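 Also: mean value of PRKD2 inhibition, from the GSK PKIS screening panel.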
T1 sequence (whole entry): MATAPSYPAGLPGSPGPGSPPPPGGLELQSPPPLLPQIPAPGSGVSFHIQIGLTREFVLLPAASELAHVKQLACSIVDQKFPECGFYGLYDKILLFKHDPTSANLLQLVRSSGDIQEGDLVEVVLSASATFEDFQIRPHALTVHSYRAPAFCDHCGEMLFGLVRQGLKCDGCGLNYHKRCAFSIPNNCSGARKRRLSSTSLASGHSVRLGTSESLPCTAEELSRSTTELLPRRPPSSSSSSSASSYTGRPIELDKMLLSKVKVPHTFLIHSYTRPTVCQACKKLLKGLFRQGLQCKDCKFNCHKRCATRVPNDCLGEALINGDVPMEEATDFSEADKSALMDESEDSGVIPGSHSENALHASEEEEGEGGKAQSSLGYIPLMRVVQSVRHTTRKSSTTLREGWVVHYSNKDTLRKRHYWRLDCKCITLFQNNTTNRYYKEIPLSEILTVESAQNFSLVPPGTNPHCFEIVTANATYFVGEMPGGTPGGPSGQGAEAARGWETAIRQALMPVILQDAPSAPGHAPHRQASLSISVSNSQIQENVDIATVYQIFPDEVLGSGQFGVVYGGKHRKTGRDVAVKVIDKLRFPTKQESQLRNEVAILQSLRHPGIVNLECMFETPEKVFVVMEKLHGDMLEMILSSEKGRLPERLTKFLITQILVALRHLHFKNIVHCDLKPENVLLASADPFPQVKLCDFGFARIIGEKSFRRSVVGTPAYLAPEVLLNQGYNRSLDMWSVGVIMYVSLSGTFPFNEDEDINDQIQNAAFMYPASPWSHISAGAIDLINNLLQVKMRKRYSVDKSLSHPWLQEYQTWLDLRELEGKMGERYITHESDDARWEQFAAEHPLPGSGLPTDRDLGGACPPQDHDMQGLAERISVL
As to conditions: at 1 µM.

In experiment [2] the target is T2, Serine/threonine-protein kinase D3 (Homo sapiens) (UniProt O94806).
T2 sequence (whole entry): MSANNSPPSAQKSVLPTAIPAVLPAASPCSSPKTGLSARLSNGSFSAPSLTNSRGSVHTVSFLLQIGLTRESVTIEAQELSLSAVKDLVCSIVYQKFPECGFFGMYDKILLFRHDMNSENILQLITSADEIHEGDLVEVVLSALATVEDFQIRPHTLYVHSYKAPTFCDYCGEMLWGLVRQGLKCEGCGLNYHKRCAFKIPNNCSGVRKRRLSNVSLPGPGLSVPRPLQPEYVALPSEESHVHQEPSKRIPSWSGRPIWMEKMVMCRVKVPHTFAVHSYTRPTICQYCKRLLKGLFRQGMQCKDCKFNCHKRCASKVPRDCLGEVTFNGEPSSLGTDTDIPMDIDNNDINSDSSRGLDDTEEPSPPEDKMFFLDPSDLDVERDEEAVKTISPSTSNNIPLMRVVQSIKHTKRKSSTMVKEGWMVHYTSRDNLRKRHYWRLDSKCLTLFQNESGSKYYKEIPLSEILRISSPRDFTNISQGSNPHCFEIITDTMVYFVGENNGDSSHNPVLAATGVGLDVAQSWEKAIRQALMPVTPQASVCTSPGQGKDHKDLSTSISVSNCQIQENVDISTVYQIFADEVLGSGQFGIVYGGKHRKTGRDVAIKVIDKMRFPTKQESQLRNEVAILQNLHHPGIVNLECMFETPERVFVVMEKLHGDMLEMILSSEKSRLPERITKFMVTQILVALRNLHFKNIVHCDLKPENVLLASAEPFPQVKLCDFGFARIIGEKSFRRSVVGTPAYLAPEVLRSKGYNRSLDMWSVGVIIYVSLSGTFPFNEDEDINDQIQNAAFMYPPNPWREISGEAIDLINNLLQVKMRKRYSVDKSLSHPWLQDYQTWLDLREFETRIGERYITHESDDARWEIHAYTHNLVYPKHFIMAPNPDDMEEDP
Particulars: at 0.1 µM.

Experiment [3] concerns the target T2, Serine/threonine-protein kinase D3 (Homo sapiens). Particulars: at 1 µM.
The target of experiment [4] is T3, cGMP-dependent protein kinase 1 (Homo sapiens) (UniProt Q13976).
T3 sequence (whole entry): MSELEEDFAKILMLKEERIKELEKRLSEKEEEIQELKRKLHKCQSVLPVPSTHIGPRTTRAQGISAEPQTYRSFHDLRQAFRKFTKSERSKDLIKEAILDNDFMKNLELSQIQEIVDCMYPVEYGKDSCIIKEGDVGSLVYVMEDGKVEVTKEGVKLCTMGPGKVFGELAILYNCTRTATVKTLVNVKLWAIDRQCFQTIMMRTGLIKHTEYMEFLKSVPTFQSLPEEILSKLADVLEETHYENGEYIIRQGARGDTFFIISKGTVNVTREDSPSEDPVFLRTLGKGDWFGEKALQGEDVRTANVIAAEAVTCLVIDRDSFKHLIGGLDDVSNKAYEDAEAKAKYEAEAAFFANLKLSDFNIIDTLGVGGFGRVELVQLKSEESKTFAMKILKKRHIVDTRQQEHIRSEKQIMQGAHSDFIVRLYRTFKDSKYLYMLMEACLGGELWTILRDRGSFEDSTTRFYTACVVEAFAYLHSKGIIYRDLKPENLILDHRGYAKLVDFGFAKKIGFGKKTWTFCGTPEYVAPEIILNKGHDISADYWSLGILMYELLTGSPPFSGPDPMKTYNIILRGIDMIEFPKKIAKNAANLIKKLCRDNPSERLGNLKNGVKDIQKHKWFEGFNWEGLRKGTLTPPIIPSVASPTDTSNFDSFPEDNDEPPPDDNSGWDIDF
As to conditions: at 0.1 µM.

Experiment [5] deals with T3, cGMP-dependent protein kinase 1 (Homo sapiens). Particulars: at 1 µM.
For experiment [6], the target named is T4, cGMP-dependent protein kinase 2 (Homo sapiens) (UniProt Q13237).
T4 sequence (whole entry): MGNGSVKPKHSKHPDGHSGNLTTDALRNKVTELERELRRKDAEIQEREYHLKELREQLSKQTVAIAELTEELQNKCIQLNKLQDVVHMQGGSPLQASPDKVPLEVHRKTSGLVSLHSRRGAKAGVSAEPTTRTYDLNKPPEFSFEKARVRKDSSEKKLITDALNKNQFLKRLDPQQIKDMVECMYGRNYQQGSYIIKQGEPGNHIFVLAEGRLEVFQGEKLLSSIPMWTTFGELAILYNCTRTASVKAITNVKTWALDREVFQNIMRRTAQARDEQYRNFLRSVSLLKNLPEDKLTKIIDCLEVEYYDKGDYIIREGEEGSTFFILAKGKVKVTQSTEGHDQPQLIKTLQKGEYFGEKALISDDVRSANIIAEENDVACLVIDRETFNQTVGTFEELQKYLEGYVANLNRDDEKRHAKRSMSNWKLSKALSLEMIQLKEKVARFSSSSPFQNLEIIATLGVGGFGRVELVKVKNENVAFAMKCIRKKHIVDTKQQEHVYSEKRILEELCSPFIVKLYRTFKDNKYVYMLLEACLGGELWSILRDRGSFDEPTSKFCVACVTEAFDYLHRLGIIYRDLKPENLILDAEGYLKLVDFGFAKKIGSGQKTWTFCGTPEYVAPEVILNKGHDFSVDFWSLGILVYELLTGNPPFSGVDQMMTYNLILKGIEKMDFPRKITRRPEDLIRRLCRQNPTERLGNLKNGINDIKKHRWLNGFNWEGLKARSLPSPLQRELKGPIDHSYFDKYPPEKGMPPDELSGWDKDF
As to conditions: at 0.1 µM.

For experiment [7], the target named is T4, cGMP-dependent protein kinase 2 (Homo sapiens). As to conditions: at 1 µM.
For experiment [8], the target named is T5, cAMP-dependent protein kinase catalytic subunit PRKX (Homo sapiens) (UniProt P51817).
T5 sequence (whole entry): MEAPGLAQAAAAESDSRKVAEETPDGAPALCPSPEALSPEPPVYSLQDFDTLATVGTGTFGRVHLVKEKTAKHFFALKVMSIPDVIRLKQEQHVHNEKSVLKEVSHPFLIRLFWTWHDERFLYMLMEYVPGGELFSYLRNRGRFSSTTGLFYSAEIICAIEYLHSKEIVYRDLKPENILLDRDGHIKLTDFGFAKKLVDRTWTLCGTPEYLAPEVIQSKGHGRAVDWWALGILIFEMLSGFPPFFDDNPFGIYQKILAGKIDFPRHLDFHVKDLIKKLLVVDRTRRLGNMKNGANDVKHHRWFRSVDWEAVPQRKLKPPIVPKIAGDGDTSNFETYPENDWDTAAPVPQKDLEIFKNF
As to conditions: at 0.1 µM.

Experiment [9] addresses T5, cAMP-dependent protein kinase catalytic subunit PRKX (Homo sapiens). As to conditions: at 1 µM.
Experiment [10] concerns the target Rho-associated protein kinase 1 (Homo sapiens) (UniProt Q13464). As to conditions: at 0.1 µM.
Experiment [11] shares this target. Particulars: at 1 µM.
For experiment [12], the target named is Rho-associated protein kinase 2 (Homo sapiens) (UniProt O75116). Particulars: at 0.1 µM.
Chain of Rho-associated protein kinase 2 (Homo sapiens) (O75116 whole entry, looked up): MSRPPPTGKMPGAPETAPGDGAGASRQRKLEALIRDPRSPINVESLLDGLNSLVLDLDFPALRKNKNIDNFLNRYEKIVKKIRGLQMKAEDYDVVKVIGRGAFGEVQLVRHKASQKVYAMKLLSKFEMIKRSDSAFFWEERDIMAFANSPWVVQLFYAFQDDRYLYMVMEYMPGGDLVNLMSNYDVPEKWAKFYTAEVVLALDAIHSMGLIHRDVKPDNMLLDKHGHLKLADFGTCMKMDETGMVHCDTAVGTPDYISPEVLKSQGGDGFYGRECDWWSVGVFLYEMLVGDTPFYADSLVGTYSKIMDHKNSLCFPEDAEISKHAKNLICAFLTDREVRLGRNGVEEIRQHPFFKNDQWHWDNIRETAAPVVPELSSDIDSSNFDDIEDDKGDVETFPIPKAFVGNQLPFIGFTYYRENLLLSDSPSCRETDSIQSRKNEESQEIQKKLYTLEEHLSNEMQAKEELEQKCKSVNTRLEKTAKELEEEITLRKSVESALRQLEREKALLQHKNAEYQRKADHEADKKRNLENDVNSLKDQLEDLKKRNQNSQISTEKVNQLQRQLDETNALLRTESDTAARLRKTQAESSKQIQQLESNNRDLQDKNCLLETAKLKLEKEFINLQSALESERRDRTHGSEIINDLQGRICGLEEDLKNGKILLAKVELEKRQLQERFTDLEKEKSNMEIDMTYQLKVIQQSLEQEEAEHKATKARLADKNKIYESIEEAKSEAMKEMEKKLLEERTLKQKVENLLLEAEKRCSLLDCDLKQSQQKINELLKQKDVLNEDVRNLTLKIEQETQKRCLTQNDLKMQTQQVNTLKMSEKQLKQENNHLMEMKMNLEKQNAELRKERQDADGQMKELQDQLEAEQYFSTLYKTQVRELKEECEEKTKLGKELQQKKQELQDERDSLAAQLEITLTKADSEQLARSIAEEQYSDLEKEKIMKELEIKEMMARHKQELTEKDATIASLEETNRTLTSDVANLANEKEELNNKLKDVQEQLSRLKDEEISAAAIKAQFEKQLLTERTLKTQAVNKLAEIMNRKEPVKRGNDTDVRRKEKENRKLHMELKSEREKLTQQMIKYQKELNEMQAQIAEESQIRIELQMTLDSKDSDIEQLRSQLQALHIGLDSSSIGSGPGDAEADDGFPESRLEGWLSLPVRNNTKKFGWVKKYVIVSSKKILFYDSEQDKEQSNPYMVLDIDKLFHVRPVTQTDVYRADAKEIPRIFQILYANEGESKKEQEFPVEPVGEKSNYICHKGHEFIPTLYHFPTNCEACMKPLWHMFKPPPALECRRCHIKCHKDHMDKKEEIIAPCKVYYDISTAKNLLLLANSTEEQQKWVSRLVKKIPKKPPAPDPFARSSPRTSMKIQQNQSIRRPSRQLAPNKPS
Experiment [13] shares this target. Particulars: at 1 µM.
Experiment [14] has as its target Ribosomal protein S6 kinase alpha-1 (Homo sapiens) (UniProt Q15418). As to conditions: at 0.1 µM.
Experiment [15] shares this target. Particulars: at 1 µM.
The target of experiment [16] is Ribosomal protein S6 kinase alpha-3 (Homo sapiens) (UniProt P51812). As to conditions: at 0.1 µM.
For experiment [17] the target is unchanged. Particulars: at 1 µM.
In experiment [18] the target is Ribosomal protein S6 kinase alpha-2 (Homo sapiens) (UniProt Q15349). As to conditions: at 0.1 µM.
Chain of Ribosomal protein S6 kinase alpha-2 (Homo sapiens) (Q15349 whole entry): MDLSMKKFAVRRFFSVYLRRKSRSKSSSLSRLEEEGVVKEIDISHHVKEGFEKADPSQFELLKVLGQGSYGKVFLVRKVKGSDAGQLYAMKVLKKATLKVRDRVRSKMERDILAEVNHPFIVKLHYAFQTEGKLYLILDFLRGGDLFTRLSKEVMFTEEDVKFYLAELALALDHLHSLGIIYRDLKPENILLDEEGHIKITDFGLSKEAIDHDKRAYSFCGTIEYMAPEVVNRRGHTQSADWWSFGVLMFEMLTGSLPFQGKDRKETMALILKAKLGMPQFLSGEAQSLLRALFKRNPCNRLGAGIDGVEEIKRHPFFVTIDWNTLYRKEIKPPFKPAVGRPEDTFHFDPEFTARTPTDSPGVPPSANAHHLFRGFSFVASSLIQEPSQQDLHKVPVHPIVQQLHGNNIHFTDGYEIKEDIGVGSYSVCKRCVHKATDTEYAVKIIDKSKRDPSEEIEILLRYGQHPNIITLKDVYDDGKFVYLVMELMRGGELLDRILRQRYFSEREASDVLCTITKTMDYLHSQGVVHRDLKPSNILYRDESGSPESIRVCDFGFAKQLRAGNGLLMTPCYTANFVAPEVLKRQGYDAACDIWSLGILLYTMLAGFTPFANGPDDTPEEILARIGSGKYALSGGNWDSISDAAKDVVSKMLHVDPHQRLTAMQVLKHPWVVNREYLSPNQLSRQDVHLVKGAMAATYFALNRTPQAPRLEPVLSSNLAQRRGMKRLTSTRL
Experiment [19] shares this target. Particulars: at 1 µM.
Experiment [20] addresses Ribosomal protein S6 kinase alpha-6 (Homo sapiens) (UniProt Q9UK32). Particulars: at 0.1 µM.

Molecules are shown by their SMILES.

Chain of Ribosomal protein S6 kinase alpha-6 (Homo sapiens) (Q9UK32 whole entry): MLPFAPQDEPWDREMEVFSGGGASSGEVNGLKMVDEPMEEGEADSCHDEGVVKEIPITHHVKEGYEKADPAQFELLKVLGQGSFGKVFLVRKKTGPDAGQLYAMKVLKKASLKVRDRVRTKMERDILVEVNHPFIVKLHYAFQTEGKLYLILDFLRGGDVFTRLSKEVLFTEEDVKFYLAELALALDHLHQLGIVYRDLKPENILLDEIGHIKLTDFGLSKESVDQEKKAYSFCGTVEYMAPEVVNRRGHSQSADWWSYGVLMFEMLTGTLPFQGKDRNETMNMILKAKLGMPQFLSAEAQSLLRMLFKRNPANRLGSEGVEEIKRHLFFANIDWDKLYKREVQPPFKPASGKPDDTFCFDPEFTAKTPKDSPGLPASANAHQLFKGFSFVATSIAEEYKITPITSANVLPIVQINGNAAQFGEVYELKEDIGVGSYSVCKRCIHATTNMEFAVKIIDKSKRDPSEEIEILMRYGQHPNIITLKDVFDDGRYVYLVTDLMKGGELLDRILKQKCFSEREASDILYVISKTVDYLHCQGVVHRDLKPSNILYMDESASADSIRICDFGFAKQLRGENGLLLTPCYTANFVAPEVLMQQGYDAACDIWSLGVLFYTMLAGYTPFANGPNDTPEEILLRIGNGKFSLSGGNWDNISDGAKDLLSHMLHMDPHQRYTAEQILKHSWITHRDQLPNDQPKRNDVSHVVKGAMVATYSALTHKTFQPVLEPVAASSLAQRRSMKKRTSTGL
Chain of Rho-associated protein kinase 1 (Homo sapiens) (Q13464 2-1354 limits assumed): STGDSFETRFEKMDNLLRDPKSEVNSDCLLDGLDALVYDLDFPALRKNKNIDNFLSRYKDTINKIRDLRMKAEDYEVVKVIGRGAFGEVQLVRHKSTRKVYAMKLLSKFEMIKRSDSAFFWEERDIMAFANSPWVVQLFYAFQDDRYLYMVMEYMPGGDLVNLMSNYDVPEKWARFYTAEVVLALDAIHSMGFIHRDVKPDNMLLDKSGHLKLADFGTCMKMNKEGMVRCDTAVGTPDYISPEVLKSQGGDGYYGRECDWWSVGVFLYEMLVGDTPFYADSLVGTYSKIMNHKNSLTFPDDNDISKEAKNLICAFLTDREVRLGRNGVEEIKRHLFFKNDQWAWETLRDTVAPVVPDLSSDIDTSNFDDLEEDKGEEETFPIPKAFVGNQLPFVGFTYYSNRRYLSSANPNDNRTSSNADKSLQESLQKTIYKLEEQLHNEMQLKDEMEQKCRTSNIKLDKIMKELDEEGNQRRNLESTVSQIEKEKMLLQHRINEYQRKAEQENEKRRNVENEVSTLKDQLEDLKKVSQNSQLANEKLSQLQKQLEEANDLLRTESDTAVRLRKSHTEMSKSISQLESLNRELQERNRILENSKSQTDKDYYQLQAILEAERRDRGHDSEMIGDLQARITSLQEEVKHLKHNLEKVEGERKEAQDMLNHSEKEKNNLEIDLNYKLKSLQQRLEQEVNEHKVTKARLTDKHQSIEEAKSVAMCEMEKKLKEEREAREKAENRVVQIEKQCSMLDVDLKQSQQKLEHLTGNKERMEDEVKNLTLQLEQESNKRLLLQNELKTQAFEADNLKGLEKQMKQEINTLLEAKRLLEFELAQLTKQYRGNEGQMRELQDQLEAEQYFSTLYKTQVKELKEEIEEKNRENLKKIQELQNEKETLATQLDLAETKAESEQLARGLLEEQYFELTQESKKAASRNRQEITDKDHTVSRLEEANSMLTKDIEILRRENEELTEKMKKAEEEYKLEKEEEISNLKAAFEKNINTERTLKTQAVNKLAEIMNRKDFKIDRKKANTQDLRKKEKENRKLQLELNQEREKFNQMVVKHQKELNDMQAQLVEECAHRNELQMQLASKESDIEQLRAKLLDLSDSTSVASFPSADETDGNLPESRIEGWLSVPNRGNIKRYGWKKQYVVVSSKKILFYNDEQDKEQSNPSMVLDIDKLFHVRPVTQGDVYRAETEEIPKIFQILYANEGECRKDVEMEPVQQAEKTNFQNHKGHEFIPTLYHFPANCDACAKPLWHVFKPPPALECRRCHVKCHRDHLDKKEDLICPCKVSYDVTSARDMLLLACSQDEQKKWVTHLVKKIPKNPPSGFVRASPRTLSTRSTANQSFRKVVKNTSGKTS
Chain of Ribosomal protein S6 kinase alpha-1 (Homo sapiens) (Q15418 whole entry): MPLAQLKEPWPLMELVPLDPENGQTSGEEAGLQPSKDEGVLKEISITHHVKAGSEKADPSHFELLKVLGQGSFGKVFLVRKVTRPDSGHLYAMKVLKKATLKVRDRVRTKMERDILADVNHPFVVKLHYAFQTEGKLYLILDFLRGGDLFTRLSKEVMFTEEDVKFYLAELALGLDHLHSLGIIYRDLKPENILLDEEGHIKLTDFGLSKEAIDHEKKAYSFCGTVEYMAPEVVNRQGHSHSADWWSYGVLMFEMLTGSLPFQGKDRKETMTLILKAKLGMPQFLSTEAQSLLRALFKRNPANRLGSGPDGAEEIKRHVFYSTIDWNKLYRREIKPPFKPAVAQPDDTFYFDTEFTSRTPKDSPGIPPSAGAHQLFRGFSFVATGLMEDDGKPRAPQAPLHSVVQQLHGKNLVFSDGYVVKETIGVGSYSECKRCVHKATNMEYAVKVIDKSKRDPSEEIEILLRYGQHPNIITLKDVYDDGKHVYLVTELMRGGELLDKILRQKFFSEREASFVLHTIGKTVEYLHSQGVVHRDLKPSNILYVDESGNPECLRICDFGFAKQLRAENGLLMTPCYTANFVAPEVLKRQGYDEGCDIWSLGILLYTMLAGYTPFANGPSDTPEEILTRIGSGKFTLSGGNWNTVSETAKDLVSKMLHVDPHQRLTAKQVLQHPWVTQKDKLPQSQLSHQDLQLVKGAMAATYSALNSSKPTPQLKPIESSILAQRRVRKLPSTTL

Consider `CCCN1CCC=C(c2ccc(Nc3nc(Nc4ccccc4C(N)=O)c4cc[nH]c4n3)c(C)c2)C1`, for which the inhibition (in general, the change of the read-out against control, counted positive when it falls) in [1] stood at 68.5%; in [2] it was 18.8%; in experiment [3], 61.7%; in experiment [4], 4.43%; in [5], 18.8%; in experiment [6], 5.72%. Moreover, the inhibition in experiment [7] came out at 31.8%; in [8], 2.31%; in [9], 2.1%; in experiment [10] it was 2.33%; in experiment [11], 8.96%; in [12], 2.53%. For the same molecule, the inhibition in experiment [13] turned out to be 12.8%; in experiment [14], 19.8%; in experiment [15] it was 54.6%; in [16], 9.39%; in experiment [17], 39.4%; in experiment [18], 3.72%. Besides, the inhibition in experiment [19] came out at 19.2%; in [20] it was 11.7%.
With `O=C1NC(=O)C(c2ccc(Cl)cc2)=C1Nc1ccc(Cl)c(C(=O)O)c1`, the inhibition is -0.34% in experiment [1]; -1.37% in experiment [2]; -0.38% in experiment [3]; -0.49% in [4]; -0.47% in experiment [5]; -1.52% in experiment [6]. Moreover, the inhibition is -0.68% in [7]; -1.61% in experiment [8]; -1.33% in experiment [9]; -0.15% in experiment [10]; 1.07% in experiment [11]; -1.68% in experiment [12]. For the same molecule, the inhibition in experiment [13] is -2.33%; in experiment [14], -0.77%; in experiment [15], -0.61%; in experiment [16], -1.11%; in experiment [17], -1.86%; in [18], -1.33%. Further, the inhibition was -1.11% in experiment [19] and -1.33% in experiment [20].
As for `COc1ccc(-c2nn3ncccc3c2-c2ccnc(Nc3ccc(Cl)c(C(F)(F)F)c3)n2)cc1`, the inhibition in experiment [1] turned out to be 4.34%; in [2] it was 2.86%; in [3] it was 3.78%; in [4] it was 0.21%; in [5], 0.97%; in experiment [6], 0.9%. Moreover, the inhibition worked out at 2.46% in experiment [7]; 0.84% in experiment [8]; 3.14% in experiment [9]; 1.25% in [10]; 0.16% in experiment [11]; 0.42% in [12]. Moreover, the inhibition was found to be 5.75% in [13]; 1.97% in [14]; 4.11% in experiment [15]; 1.72% in experiment [16]; 3.67% in experiment [17]; 0.41% in experiment [18]. For the same molecule, the results for the inhibition in experiment [19] and in experiment [20] were 2.22% and 0.23%, respectively.
As for `O=C1NC(=O)C(c2cccc(Cl)c2)=C1Nc1ccc(O)c(Cl)c1`, the inhibition in [1] came out at 3.16%; in experiment [2] it was 0.75%; in experiment [3], 1.47%; in [4], 0.66%; in [5], 2.21%; in experiment [6] it was 1.23%. In addition, the inhibition in [7] was 5.33%; in experiment [8], -0.43%; in experiment [9] it was -1.53%; in [10], 0.21%; in [11], 0.49%; in [12] it was -0.28%. The inhibition in experiment [13] was -2.05%; in [14] it was 1.2%; in experiment [15] it was 7.59%; in [16], 1.93%; in experiment [17], 14.1%; in experiment [18], 3.16%. Further, the values for the inhibition in experiment [19] and in experiment [20] were 19.8% and 3.63%, respectively.
